Results as given in PubChem BioAssay AID1768 (National Center for Advancing Translational Sciences (NCATS), 2009).
In all, about 270,000 compounds went through this assay and about 620 (0.23%) were called active. Roughly 12% stayed inconclusive and do not appear here. What follows is part of a selection rich in actives, with near analogues and random picks from the rest. Entries that show only a call come without a potency. Values without a mark were called inactive. Calls follow the shape of the dose curve; as a rule, active = well fitted inhibition curve with a large enough effect in the polarisation, with a control signal flat (not every such curve was filed as active); inconclusive = small, poorly fitted or top-dose-only effect, or effect the other way, or a change in a side signal; inactive = no such curve, though single readings can be large or run the other way; the % refers to the polarisation.

Target: Menin (Homo sapiens) (UniProt O00255)
Sequence (O00255 whole entry, looked up): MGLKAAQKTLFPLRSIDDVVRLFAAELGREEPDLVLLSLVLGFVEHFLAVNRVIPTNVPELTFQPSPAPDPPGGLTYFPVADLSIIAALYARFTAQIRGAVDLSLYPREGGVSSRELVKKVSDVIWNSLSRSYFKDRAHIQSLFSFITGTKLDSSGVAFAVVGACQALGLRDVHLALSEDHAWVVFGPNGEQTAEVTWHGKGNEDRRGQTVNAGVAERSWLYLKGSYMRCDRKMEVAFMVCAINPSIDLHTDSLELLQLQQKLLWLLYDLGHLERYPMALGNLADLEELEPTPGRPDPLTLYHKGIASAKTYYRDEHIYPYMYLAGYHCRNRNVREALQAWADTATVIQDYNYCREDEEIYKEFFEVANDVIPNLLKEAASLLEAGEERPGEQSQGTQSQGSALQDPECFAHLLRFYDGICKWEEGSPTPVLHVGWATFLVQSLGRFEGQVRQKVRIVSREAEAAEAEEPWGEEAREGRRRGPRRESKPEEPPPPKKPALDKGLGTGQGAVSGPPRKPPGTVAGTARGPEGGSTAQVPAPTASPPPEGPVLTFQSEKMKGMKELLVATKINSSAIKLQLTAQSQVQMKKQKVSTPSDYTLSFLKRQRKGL
Assay: qHTS Assay for Inhibitors Targeting the Menin-MLL Interaction in MLL Related Leukemias: Competition With Texas Red Labeled MLL-derived Mutant Peptide
Conditions: fluorescence polarization; series mostly up to 61.6 µM
Potency is read from the fitted curve at half-maximal effect.

| SMILES | Potency | FP activity change, negative = inhibition |
| --- | --- | --- |
| CCn1c(Cc2ccc(OC)cc2)nnc1SCC(=O)Nc1ccc(N2CCOCC2)cc1 | inactive | – |
| CCC(CC)c1nnc(NC(=O)C2CCN(C(=O)c3ccco3)CC2)s1 | inactive | – |
| CCC(C)(C)NC(=O)C(c1ccc(OC)cc1)N(C(=O)CCC(=O)Nc1cc(C)on1)c1ccc(OC)cc1OC (stereo not given) | inactive | – |
| CCOc1ccc(NC(=O)C2CCN(C(=O)N3CCOc4ccccc43)CC2)cc1 | inactive | – |
| NC(=O)c1ccc(Nc2ccc3c(c2)CCC3)c([N+](=O)[O-])c1 | inactive | – |
| COc1ccc(NC(=O)c2sc3nc(C)nc(N4CCN(c5ccccn5)CC4)c3c2C)c(OC)c1 | inactive | – |
| CCNC(=O)c1cnn(-c2ccccc2)c1-c1ccccc1 | inactive | – |
| C/C(=N\NC(=O)c1ccoc1C)c1ccccc1O | inactive | – |
| COc1ccccc1N1CCN(S(=O)(=O)CCNC(=O)c2ccc(OC(C)C)cc2)CC1 | inactive | – |
| CCOC(=O)[C@H]1[C@H]2COc3cc(OC)ccc3[C@@H]2N2C(=O)N(c3ccc(Br)cc3)C(=O)[C@@]12C | inactive | – |
| COc1ccc(NC(=O)c2cccc3c2C(=O)N(CC2CCCO2)C3)cc1OC (stereo not given) | inactive | – |
| COc1ccc(CCNC(=O)c2cnc(Cl)c(Cl)c2)cc1 | inactive | – |
| CCn1cc(CN2CCN(CC(C)(C)C)C(CCO)C2)c2ccccc21 (stereo not given) | inactive | – |
| CCCN1CC=C2C(C#N)=C(N)C(C#N)(C#N)C(c3cc(OC)ccc3OC)C2C1 (stereo not given) | inactive | – |
| Cc1cc2oc(=O)cc(CN(C)Cc3ccc(OC(F)F)cc3)c2cc1Cl | inactive | – |
| CCCCC(C(=O)NC(C)(C)C)N(Cc1ccccc1)C(=O)c1snc(C(N)=O)c1N (stereo not given) | inactive | – |
| O=C(N/C(=C/c1ccc(Cl)cc1)C(=O)N1CCCCC1)c1ccco1 | inactive | – |
| CCc1ccc(N(C(=O)c2csnn2)C(C(=O)NC2CCCCC2)c2cccnc2)cc1 (stereo not given) | inactive | – |
| COc1cccc(N(CC(=O)NCc2ccccc2)C(=O)CCC(=O)Nc2nccs2)c1 | inactive | – |
| CC(=O)N1c2ccc(S(=O)(=O)N3CCC(C(=O)NC4CCCC(C)C4C)CC3)cc2CC1C (stereo not given) | inactive | – |
| Cc1nc2ccc(C(=O)N(C)CC3CCCN(CCc4ccc(Cl)cc4)C3)cc2[nH]1 (stereo not given) | inactive | – |
| COc1cccc(CCNC(=O)c2cccc(NC(=O)C3=C(C)OCCS3)c2)c1 | inactive | – |
| COCCNc1ncnc2ccc(-c3cccnc3)cc12 | 31.6 µM (active) | – |
| COc1cc(C(=O)NC2CCN(Cc3ccccc3)CC2)cc(Cl)c1OC(C)C | inactive | – |
| CC(C)c1ccc(NC(=O)C2CCCN(S(=O)(=O)c3cccnc3)C2)cc1 (stereo not given) | inactive | – |

| SMILES | Potency | FP activity change, negative = inhibition |
| --- | --- | --- |
| COCCNC(=S)N(CCc1c(C)[nH]c2ccc(C)cc12)Cc1cccnc1 | inactive | – |
| CCOC(=O)c1csc(CCNC(=O)c2oc3c(Cl)cc(C)cc3c2C)n1 | inactive | – |
| Cc1cccc(OC(C)C(=O)N2CCc3ccccc3C2)c1 (stereo not given) | inactive | – |
| COc1ccc(CN2CCC(=O)c3ccccc3S2(=O)=O)cc1 | inactive | – |
| Cc1ccccc1CN1CCC(C(=O)Nc2ccc(Oc3cccnc3)cc2)CC1 | inactive | – |
| Cc1ccc(C(=O)NNC(=O)c2cccs2)cc1 | inactive | – |
| CCN1C(=S)N[C@@H](c2cccc(C(F)(F)F)c2)C(C(=O)OC)=C1C | inactive | – |
| Cc1nc(-c2ccc(NC(=O)c3cccs3)cc2)cs1 | 25.1 µM (active) | – |
| C=CCn1c(SCC(=O)NC)nnc1C12CC3CC(CC(C3)C1)C2 | inactive | – |
| Cc1ccc(C(=O)Nc2nnc(-c3cccs3)s2)cc1C | 10 µM (active) | – |
| CN(C)c1ccc(N/C=C/C(=O)C(F)(F)F)cc1 | 28.2 µM (active) | – |
| CCOC(=O)c1cccc(NC(=O)C2CCN(c3ncnc4c3nc3n4CCCCC3)CC2)c1 | inactive | – |
| CC(C)(O)C#Cc1ccc(CN2CCC(CO)(CCc3ccccc3)CC2)cc1 | inactive | – |
| Cc1ccc(N(Cc2ccccc2O)C(=O)c2ccccc2F)cc1 | inactive | – |
| CCN(CC)/[N+]([O-])=N/Oc1cc(O/[N+]([O-])=N/N2CCCC2CO)c([N+](=O)[O-])cc1[N+](=O)[O-] (stereo not given) | inactive | – |
| Cn1nccc1C(=O)N1CCCC(C(=O)c2ccc(Oc3ccccc3)cc2)C1 (stereo not given) | inactive | – |
| CCCN1CCC(=O)N(C(CSc2ccc(C)cc2)Cc2ccccc2)CC1 (stereo not given) | inactive | – |
| Cc1cccc(S(=O)(=O)N2CN(CC3CCCO3)c3nc4ccccc4nc32)c1 (stereo not given) | inactive | – |
| CCOc1cccc(C(=O)Nc2nnc(-c3cccs3)s2)c1 | inactive | – |
| Cc1noc(C)c1-c1ccc2ncnc(NCc3ccc4[nH]ccc4c3)c2c1 | inactive | – |
| COc1ccc(C2CC(O)(c3ccccc3)Oc3cc(C)cc(C)c32)cc1 (stereo not given) | inactive | – |
| CC1CC(C)CN(CCCNC(=O)c2csc3c2CCCCC3)C1 (stereo not given) | inactive | – |
| COc1ccc(-n2nc(C(=O)NCC(=O)N3CCN(c4ccccc4OC)CC3)c3ccccc3c2=O)c(OC)c1 | inactive | – |
| COc1cc(C(=O)NCc2ccncc2)cc(Br)c1OCc1ccccc1 | inactive | – |
| O=c1[nH]n(-c2ccc([N+](=O)[O-])cc2)c(=O)c2ccccc12 | 31.6 µM (active) | – |

| SMILES | Potency | FP activity change, negative = inhibition |
| --- | --- | --- |
| O=C1CN(Cc2ccccc2)S(=O)(=O)c2ccccc21 | inactive | – |
| COc1ccccc1NC(=O)c1cc(N2C(=O)C3C4CCC(C4)C3C2=O)ccc1Cl (stereo not given) | inactive | – |
| Cc1cccn2c(=O)c(/C=C3\SC(=S)N(CC(C)C)C3=O)c(NCCCOC(C)C)nc12 | 28.2 µM (active) | – |
| CCN(CC)c1ccc(C(=O)Nn2c(C)nc3ccccc3c2=O)cc1 | inactive | – |
| O=C(NCCc1c[nH]c2ccccc12)C1CCN(Cc2ccc(Br)cc2)CC1 | inactive | – |
| COc1ccc(C(C(=O)NC(C)(C)C)N(Cc2ccc(F)cc2)C(=O)CCC(=O)Nc2cc(C)on2)cc1 (stereo not given) | inactive | – |
| COc1ccc(NC(=O)CN2C(=O)CSc3ccc(S(=O)(=O)N4CCC(C)CC4)cc32)cc1 | inactive | – |
| Cc1ccc(N2CCN(C(=O)c3cccs3)CC2)c(C)c1 | inactive | – |
| COc1ccc(CN2CCCC(N3CCc4ccccc4C3)C2)c(O)c1 (stereo not given) | inactive | – |
| CCOc1ccccc1NC(=S)N1CCN(c2cccc(C)c2C)CC1 | inactive | – |
| CC(CC(=O)N1CCN(c2ccccc2)CC1)S(=O)(=O)c1ccc2c(c1)NC(=O)CS2 (stereo not given) | inactive | – |
| COC(=O)c1ccc2c(=O)n(CCN3CCOCC3)c(SCC(=O)Nc3cccc(OC)c3)nc2c1 | inactive | – |
| FC(F)(F)c1nnc2c3ccccc3c(Cl)nn12 | inactive | – |
| CCN(C(=O)C1CCCN(c2nc(-c3ccc(OC)cc3)no2)C1)c1ccc(OC)cc1 (stereo not given) | inactive | – |
| CC(C)CN(Cc1c(O)ccc2c(=O)c(-c3ccccc3)coc12)CC(C)C | inactive | – |
| O=S(=O)(NC1CCCCC1N1CCN(c2ccccc2F)CC1)c1ccccc1 (stereo not given) | inactive | – |
| Cc1ccc(C(=O)Oc2coc(CSc3nnc(NC(=O)c4cccs4)s3)cc2=O)cc1C | inactive | – |
| COc1cc(OC)c2c(c1C(CCN1CCCCC1)c1ccc(N(C)C)cc1)OC(=O)CC2c1ccc(N(C)C)cc1 (stereo not given) | inactive | – |
| O=C(O)C1CC=CC2CCN(C3CCCCC3)C(=O)C21 (stereo not given) | inactive | – |
| Cc1cccc(NC(=S)NCCc2ccc(Cl)cc2)c1C | inactive | – |
| Cc1ccc2nc(-c3ccncc3)cc(C(=O)Nc3ccncc3)c2c1 | inactive | – |
| COc1cccc(/C=C2\Sc3ccc(C(=O)NCC4CCCO4)cc3N(C)C2=O)c1 (stereo not given) | inactive | – |
| COC(=O)c1ccccc1NC(=O)C1CCN(C(=O)N2CCOc3ccccc32)CC1 | inactive | – |
| COCCN1C(=O)C(=O)/C(=C(/O)c2ccc(S(=O)(=O)N3CCCCC3)cc2)C1c1ccc(OC)c(OC)c1 (stereo not given) | inactive | – |
| CCOC(=O)c1c(-c2ccc(-c3ccccc3)cc2)csc1NC(=O)CCC(=O)O | inactive | – |

| SMILES | Potency | FP activity change, negative = inhibition |
| --- | --- | --- |
| O=C(NCC1CC1)C1(C(F)(F)F)C/C(=C\CCO)CCCO1 (stereo not given) | inactive | – |
| CCOC(=O)N1CC=C2C(C#N)=C(N)C(C#N)(C#N)[C@H](c3cccs3)[C@H]2C1 | inactive | – |
| Cc1ccc(N(Cc2cc3ccccc3[nH]c2=O)C(=O)c2cccs2)cc1 | inactive | – |
| CC(=O)N1CCOc2ccc(S(=O)(=O)N3CCN(c4cccc(C(F)(F)F)c4)CC3)cc21 | inactive | – |
| COc1ccc(CSc2nnnn2-c2ccc(O)cc2)cc1F | inactive | – |
| Cc1ccc(CNC(=O)C2(C(F)(F)F)C/C(=C\CCO)CCCO2)o1 (stereo not given) | inactive | – |
| CN(C)c1ccnc(Oc2ccc(F)cc2)c1C#N | inactive | – |
| COc1ccc(-c2noc(CCCC(=O)NC3CCCC3)n2)cc1OC | inactive | – |
| C=C1C(=CC=C2CCC[C@@]3(C)[C@@H]2CC[C@H]3[C@H](C)CCCC(C)C)C[C@@H](O)C[C@@H]1O | inactive | – |
| CC(C)C[C@@H](COc1ccccc1)N1CCN(CC(C)C)CCC1=O | inactive | – |
| CC1C(=O)C(C)C(c2ccc(O)cc2)NC1c1ccc(O)cc1 (stereo not given) | inactive | – |
| Cc1ccc(SCC(CC(C)C)N2CCN(CCc3ccccc3)CCC2=O)cc1 (stereo not given) | inactive | – |
| CCCNC(=O)CCc1c(C)nc2c(c(C)nn2-c2ccc(C)cc2)c1C | inactive | – |
| C=CCn1c(C23CC4CC(CC(C4)C2)C3)n[nH]c1=S | inactive | – |
| CCOc1ccc(NC(=O)c2nc(SCC)ncc2Cl)cc1 | inactive | – |
| COc1ccc(NC(=O)NCCN2CCN(c3ccc(C)cc3)CC2)c(Cl)c1 | inactive | – |
| COc1ccc(-c2ccc(OC)c(C3C4C=CCC(C)C4C(=O)N3Cc3ccccc3)c2)cc1C (stereo not given) | inactive | – |
| CCC(C(=O)OC)n1cnc2scc(-c3ccc(C)cc3)c2c1=O (stereo not given) | inactive | – |
| O=S(=O)(Nc1cccc(Oc2ccc(Cl)cc2)n1)c1ccc(F)cc1 | inactive | – |
| COc1ccc(NC(=O)CSc2nc3ccccc3c(=O)n2C)cc1 | inactive | – |
| O=C(NNC(=O)c1cc2c(s1)CCCC2)c1ccccc1 | inactive | – |
| CCN(CC)CCCNC(=O)COc1ccc2oc3c(c2c1)CCCC3 | inactive | – |
| COCCNc1ccc(-c2n[nH]c(=O)c3ccccc23)cc1[N+](=O)[O-] | inactive | – |
| O=C1OC2(CCCCC2)CC2=C1C1O[C@](c3ccsc3)(Cc3ccccc31)O2 | – | -0.298% [at 11.7 µM] |
| COc1ccc(OC)c(CNC(=O)Cn2nc(C)c3c(C)n(-c4ccc(C)cc4)nc3c2=O)c1 | inactive | – |
